These results are taken from PubChem BioAssay (NCI).

This is part of a sample that, as a whole, favours compounds with a hit. Of some 83,000 tested, about 20% had one in any assay.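 48-hour exposure, single concentration, 96-well plates; percent growth endpoint where 0 means no net growth. Active: below 10.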 Unmarked numbers belong to inactive results. Activity calls are given as the source filed them.

Holding throughout (assay): NCI-60 one-dose screen, 48 h (100 = growth as untreated, 0 = no growth, -100 = all killed)
Details in all cases: 10 µM unless noted

In assay [1] the test system is SK-MEL-2 melanoma.
In assay [2] the test system is EKVX NSCLC.
For assay [3], the system named is SN12C renal.
The subject of assay [4] is UO-31 renal.
Assay [5] has as its system TK-10 renal.
Assay [6] has as its system ACHN renal.
Assay [7] relates to CAKI-1 renal.
The test system of assay [8] is A498 renal.
Assay [9] deals with CCRF-CEM leukemia.
Assay [10] deals with MOLT-4 leukemia.
In assay [11] the test system is SR leukemia.
Assay [12] concerns RPMI-8226 leukemia.
Assay [13] relates to OVCAR-8 ovarian.
Assay [14] has as its system OVCAR-5 ovarian.
Assay [15] deals with OVCAR-4 ovarian.
Assay [16] has as its system IGROV1 ovarian.
Assay [17] relates to OVCAR-3 ovarian.
The subject of assay [18] is HS 578T breast.
Assay [19] has as its system NCI/ADR-RES ovarian.
Assay [20] relates to SK-OV-3 ovarian.

For `CC(C)(C)c1cn2cccc(C(=O)N3CCN(CC(=O)Nc4ccc(Cl)cc4C(=O)c4ccccc4Cl)CC3)c2n1`, the growth in assay [1] was 65.4%; in assay [2], 40.8%; in assay [3], 72.6%; in assay [4], 47%; in assay [5], 69%; in assay [6], 44.8%. Besides, the growth in [7] is 67.5%; in assay [8], -0.735% (active); in assay [9], 27.9%; in assay [10], 16.4%; in assay [11], 13.2%; in [12], 24.1%. Also, the growth in assay [13] is 51%; in assay [14], 75.1%; in assay [15] it was 50.6%; in [16] it was 51.2%; in assay [17] it was 75.7%; in [18], 32.2%. Also, the growth in assay [19] was 39.5%.

With `COc1cc(-c2csc(NC(=O)Nc3ccc(Cl)cc3Cl)n2)cc(OC)c1OC`, the growth is 62.7% in assay [1]; 46.6% in assay [2]; 59.5% in [3]; 34.6% in [4]; 54.6% in assay [5]; 30.3% in [6]. Further, the growth in assay [7] is 37.8%; in assay [8], 34.8%; in [9], 33.3%; in assay [10] it was 33.4%; in assay [11] it was 23.1%; in assay [12], 30%. Besides, the growth was 45.4% in assay [13]; 75.8% in [14]; 55.5% in assay [15]; 55.5% in [20]; 51.7% in assay [16]; 20.5% in [17]. Also, the growth in assay [18] is 34.5%; in assay [19], 9.75% (active).

As for `CC(C)(C)OC(=O)N1C/C(=C\c2cccs2)C(=O)/C(=C/c2cccs2)C1`, the growth in [1] was 95.6%; in assay [2], 99.5%; in assay [3], 93.6%; in [4] it was 71.4%; in assay [5], 110%; in [6], 97.2%. Besides, the growth in [7] is 67.2%; in assay [8], 81.9%; in assay [9] it was 51.7%; in assay [10] it was 69.4%; in assay [11] it was 55.5%; in assay [12], 55.4%. Also, the growth in [13] was 87.8%; in [14], 109%; in [15] it was 82.2%; in [20], 90.1%; in assay [16], 83%; in assay [17] it was 104%. For the same compound, the growth was 93.3% in assay [18] and 96.3% in assay [19].

For `O=S(=O)(NCCCNc1cc(-c2cn(-c3ccccc3)nc2-c2cccc(O)c2)ccn1)c1ccc(Cl)cc1`, the growth is 5.9% (active) in assay [1]; 27.6% in [2]; 34.5% in assay [3]; 10% in [4]; 33.5% in assay [5]; 17% in assay [6]. The growth in assay [7] was 15.3%; in [8], 26.4%; in assay [9], 11.6%; in assay [10], 4.49% (active); in assay [11], 4.43% (active); in assay [12], 8.7% (active). Moreover, the growth in assay [13] was 20.4%; in assay [14], 37%; in assay [15], 34.7%; in assay [20], 33.1%; in assay [16], 27.5%; in assay [17], 26.6%. In addition, the growth in assay [18] was 5.52% (active); in assay [19], 23.7%.

Turning to `COc1ncc(-c2ccc3ncnc(Nc4cccc(Cl)c4)c3c2)cc1N(S(C)(=O)=O)S(C)(=O)=O`, the growth in [1] is 77.4%; in assay [2], 30%; in assay [3] it was 64.5%; in [4], 25.9%; in [5], 5.88% (active); in assay [6] it was 22%. Further, the growth in assay [7] was 26.8%; in assay [8] it was 49.6%; in assay [9] it was 86.8%; in assay [10] it was 69.9%; in assay [11], 92.6%; in [12] it was 55.8%. Also, the growth was 73.8% in assay [13]; 43.2% in [14]; 77.3% in assay [15]; 52.2% in assay [20]; -28.6% (active) in assay [16]; 54.9% in assay [17]. Moreover, the growth is 49.7% in assay [18] and 72.7% in [19].

For the compound `CNC(=O)c1cc(Oc2ccc3c(c2)sc2nc(-c4ccc(Cl)cc4)cn23)ccn1`, the growth in assay [1] was 116%; in assay [2], 80.9%; in assay [3], 95.9%; in assay [4] it was 85.7%; in assay [5], 110%; in assay [6], 79.3%. Besides, the growth was 78.8% in assay [7]; 88.8% in [8]; 93.6% in [9]; 93% in assay [10]; 82.9% in [11]; 92.4% in [12]. In addition, the growth in assay [13] was 73%; in [14], 113%; in assay [15] it was 55.2%; in assay [20] it was 66.2%; in [16], 87.6%; in assay [17] it was 82.7%. The growth in assay [18] was 70.5%; in [19], 84.7%.

As for `CCSc1nnc(NC(=O)COc2ccc(Cl)cc2C)s1`, the growth is 48.6% in assay [1]; 102% in assay [2]; 101% in assay [3]; 46.2% in [4]; 116% in [5]; 96.5% in [6]. For the same compound, the growth in assay [7] is 85.8%; in assay [8], 109%; in [9], 99.1%; in assay [10], 95.6%; in [11], 43.4%; in assay [12] it was 94.6%. In addition, the growth is 100% in assay [13]; 96.2% in assay [14]; 107% in assay [15]; 93.5% in assay [20]; -17.9% (active) in assay [16]; 94.8% in assay [17]. Further, the growth in assay [18] was 101%; in [19], 106%.

As for `COc1cc(C(=O)N2CCN(C(=O)c3ccco3)CC2)c(N)cc1OCc1ccccc1`, the growth in assay [1] was 77.6%; in assay [2], 94.6%; in [3], 101%; in [4] it was 41.9%; in assay [5] it was 107%; in assay [6] it was 99.6%. Moreover, the growth in assay [7] was 105%; in assay [8] it was 105%; in assay [9] it was 86.4%; in assay [10] it was 95.4%; in assay [11], 86.5%; in [12], 71.9%. Moreover, the growth in [13] was 99.8%; in assay [14], 107%; in [15], 92.9%; in assay [20], 113%; in assay [16], -5.4% (active); in assay [17], 105%. The growth in assay [18] was 91.9%; in assay [19] it was 102%.
